An excerpt weighted towards active compounds, which were near 3.1% of everything screened.
PLK1 PBD block: PLK1 (human) polo-box domain binding inhibition | 360,000 compounds, 2.8% hits | Potency, µM, for inactives: max response, negative = inhibition, usual class: inhibitors | P53350 | Plk1 PBD binding of FITC phosphopeptide, fluorescence polarization | AID 720504; note: potency is the fitted concentration of half-maximal effect; series mostly up to about 57 µM; % is set by controls: 0 for no effect and ±100 for the full control effect; nearly all actives have a fitted effect of over 65% in size
TSHR antag: human thyrotropin receptor antagonism; TSHR-expressing cells, TSH-stimulated cAMP HTRF, 2 h; stronger effect = lower value; activity change, negative = inhibition, % at 11.5 µM; AID 504810; 330,000 compounds, 0.2% hits; P16473;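 active = activity change below a set negative limit, meaning inhibition stronger than a set level, cut at about -70% in these data; inconclusive = activity change between two set negative limits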; note: % is set by controls: 0 for no effect and ±100 for the full control effect
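Cell-based HTRF cAMP assay; TSHR cells + compound, TSH EC80 (4nM final), 2 h, 37 deg C. Lysis with anti-cAMP cryptate and cAMP-d2, 30 min RT, read 665/620 nm.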
VDR inh: blocks the human vitamin D receptor | 400,000 compounds, 0.93% hits | VDR-SRC2-3 peptide fluorescence polarization, 2 h | Potency, µM, for the others: max response, negative = inhibition, most hits filed as inhibitors | AID 504847 | P11473; note: potency is the fitted concentration of half-maximal effect; % is set by controls: 0 for no effect and ±100 for the full control effect
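VDR–SRC2-3 interaction, FP format. Cmpds 23 nl via pintool, brief spin, 2 h ambient incubation.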
uPA surface inh: inhibitors of cell surface uPA generation | cell surface uPA generation assay, qHTS | Potency, µM (highest dose often 38.3 µM), for the others: at the highest dose activity change, negative = inhibition, usual class: inhibitors | 330,000 compounds, 0.31% hits; active = well fitted inhibition curve with a large enough effect; inconclusive = small, poorly fitted or top-dose-only effect; inactive = no such curve, though single readings can be large or run the other way; tested in mouse RAW 264.7 cells; note: potency is the fitted concentration of half-maximal effect; % is set by controls: 0 for no effect and ±100 for the full control effect; nearly all actives have a fitted effect of over 55% in size
TSG101-PTAP inh: blocks PTAP/TSG101 interaction to inhibit HIV-1 budding. Potency, µM (series often up to 115 µM), for inactives: top-dose activity change, negative = inhibition, actives largely listed as inhibitors. Fluorescence polarization, FITC-PTAP peptide / Tsg101 binding. Q99816. 340,000 tested, under 10 active; active = well fitted inhibition curve with a large enough effect in the main read-out, with a control signal flat, not every such curve was filed as active; inconclusive = small, poorly fitted or top-dose-only effect, or effect the other way, or a change in a side signal; inactive = no such curve, though single readings can be large or run the other way; note: potency is the fitted concentration of half-maximal effect; % of control where 0% means no effect
Target sequence (Q99816 whole entry, looked up): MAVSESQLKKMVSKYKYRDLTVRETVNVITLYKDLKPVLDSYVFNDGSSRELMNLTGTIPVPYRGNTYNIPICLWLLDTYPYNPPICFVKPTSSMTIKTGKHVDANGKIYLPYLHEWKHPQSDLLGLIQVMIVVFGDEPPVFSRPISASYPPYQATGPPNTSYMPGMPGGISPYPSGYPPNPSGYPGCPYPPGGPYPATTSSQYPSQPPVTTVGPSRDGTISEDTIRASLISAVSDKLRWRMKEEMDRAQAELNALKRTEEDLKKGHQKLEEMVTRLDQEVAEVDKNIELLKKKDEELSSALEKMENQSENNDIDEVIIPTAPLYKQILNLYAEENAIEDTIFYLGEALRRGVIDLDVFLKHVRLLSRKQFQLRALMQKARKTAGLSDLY
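Steps: Tsg101 binding domain dispensed (10 uM final), compounds pinned in DMSO, FITC-labeled PTAP-motif peptide added (50 nM final); after 20 min binding at room temperature, polarization measured.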
* marks the source's active call; other numbers are inactive results; ? = inconclusive; · = not tested or not shown. Unless noted, calls come from the whole dose curve; as a rule, active = well fitted curve in the direction sought with a large enough effect; inconclusive = small, poorly fitted or top-dose-only effect, or another doubt; inactive = no such curve, though single readings can be large; an effect the other way counts as inactive or inconclusive.

SMILES | PLK1 PBD block | TSHR antag | VDR inh | uPA surface inh | TSG101-PTAP inh
CCC1CC=CC2C1C(=O)N(Cc1ccccc1)C2c1ccc(OC)c(Cl)c1 (stereo not drawn) | · | · | 11.2% | · | ·
COCC(=O)N1CCC2(CC1)CN(c1ccc(-c3ccccc3)cc1)C2 | · | · | -7.5% | · | ·
COc1ccc(OC)c(C(=O)NC(CC(N)=O)c2ccc(N3CCN(c4ccc(F)cc4)CC3)c([N+](=O)[O-])c2)c1 (stereo not drawn) | 29.9µM* | 7.9 | ? | 5.0% | -2.3%
NC(CC(=O)Nc1ccc(Oc2cc(F)c(F)cc2Br)cc1)C(=O)O (stereo not drawn) | · | · | -7.5% | · | ·
O=c1c2ccccc2sc2ccc(C#CC3(O)CCCCC3)cc12 | -5.8% | · | -18.4% | 2.51µM* | ·
C=CCN(c1ccc(C(=O)Nc2ccc(NC(C)=O)cc2)cc1)S(C)(=O)=O | 21.2µM* | -8.2 | 35.5µM* | -0.4% | -7.0%
Cc1ccc(C)c(NS(=O)(=O)c2cc(C(=O)Nc3ccccc3-c3ccccc3)ccc2C)c1 | -2.9% | -8.1 | -11.6% | · | -2.1%
CCOC1=C2[C@@H](CN(S(=O)(=O)c3ccc(C)cc3)[C@H]2c2ccccc2F)[C@H]2C(=O)N(c3ccccc3)C(=O)[C@H]2C1 | -3.6% | · | · | · | ·
C=C1CCC2C(C)(C)[C@@H](O)CC[C@@]2(C)[C@@H]1COc1ccc2ccc(=O)oc2c1 (stereo partly drawn) | -13.2% | -75.7* | 1.2% | ? | 2.0%
COc1ccc(CNC(=O)c2nc(S(=O)(=O)Cc3ccccc3)ncc2Cl)cc1 | 23.8µM* | -38.0 | ? | -14.3% | 2.0%
COCCNC(=O)C1(C)CCCN(CCSc2ccccc2)C1 (stereo not drawn) | -9.1% | · | · | · | ·
CCNC(=O)C1(C)CCN(C(=O)c2ccc(C)c(F)c2)C1 (stereo not drawn) | -3.9% | · | · | · | ·
CSc1ccccc1C(=O)C1CCCN(C(=O)c2cncs2)C1 (stereo not drawn) | 13.4µM* | -6.2 | 31.6µM* | -11.7% | -2.5%
Cc1ccc(S(=O)(=O)N2[C@@H](c3ccc(Br)cc3)C(C(=O)O)=CC[C@H]2c2ccc(C(C)C)cc2)cc1 | 29.9µM* | -1.0 | ? | -2.8% | -7.7%
Fc1cc(F)c(C2SCCN2C(=S)Nc2cccc(C(F)(F)F)c2)c(F)c1 (stereo not drawn) | -26.1% | -72.1* | 4.1% | 5.1% | 0.3%
CC(=O)c1cc(NC(=O)c2cccc(C(F)(F)F)c2)c(=O)oc1C | 23.8µM* | -8.2 | ? | -8.1% | -1.9%
Cc1cccc(NC(=O)c2cccc(N3CCCS3(=O)=O)c2)c1 | · | · | 11.5% | · | ·
CCCCNC(=O)C1CCN(Cc2nc(-c3ccc(OC)c(OC)c3)oc2C)CC1 | · | · | -11.6% | · | ·
O=S1(=O)C[C@@H](N2CC[C@@H](O)C2)[C@H](COCc2ccccc2)N1 | -3.4% | · | · | · | ·
CCOC(=O)c1cnc(-c2ccccc2)nc1N1CCOCC1 | 1.9% | 6.3 | -4.1% | 5.6% | 1.3%
CCOc1ccc(Nc2nc(C)c(NC(=O)c3cccc(F)c3)c(Nc3ccc(OCC)cc3)n2)cc1 | · | · | -5.6% | · | ·
NS(=O)(=O)c1ccc(CCNC(=O)CNS(=O)(=O)c2cccc(Br)c2)cc1 | 5.32µM* | 14.0 | -29.4% | -1.4% | -1.0%
CC(C)c1ccc(Nc2nnc(SCC(=O)Nc3ncc(S(=O)(=O)c4ccc([N+](=O)[O-])cc4)s3)s2)cc1 | 42.3µM* | -6.4 | -17.4% | ? | 59.8%
CC1(CCc2ccc3c(c2)OCO3)NC(=O)c2ccccc2N1 (stereo not drawn) | 8.44µM* | -5.5 | ? | -1.2% | -3.9%
CC1=NN(c2ccc(Br)cc2)C(=O)/C1=C/c1ccc(-c2ccccc2C(=O)O)o1 | 11.9µM* | -34.2 | ? | 16.5% | -0.1%
SMILES | PLK1 PBD block | TSHR antag | VDR inh | uPA surface inh | TSG101-PTAP inh
O=C(c1ccc2c(c1)OCO2)n1nnc2ccccc21 | · | 0.4 | · | · | ·
CS/C(=N/S(=O)(=O)c1ccc(C)cc1)c1ccccc1 | ? | 16.4 | -6.9% | -1.5% | 0.1%
O=C(CSc1nnc(-c2cccc(S(=O)(=O)N3CCCC3)c2)n1-c1ccccc1)Nc1ccc(C(=O)O)cc1 | 75.2µM* | -5.3 | 0.1% | -0.6% | -3.6%
N#Cc1ccccc1NC(=O)COC(=O)c1cccs1 | -3.2% | 10.7 | -4.3% | -1.5% | -0.3%
CC1CN(c2nnc(-c3ccccc3)c3ccccc23)CC(C)O1 (stereo not drawn) | 21.2µM* | -14.7 | -29.6% | 4.4% | -2.4%
COc1ccc(Nc2ncnc3c2cnn3C)c(OC)c1 | · | · | 10.5% | · | ·
COC(=O)c1c(NC(=O)/C=C/C(=O)O)sc(C)c1-c1ccc(C)c(C)c1 | ? | -25.0 | 89.1µM* | -11.2% | -4.2%
Cc1ccc(S(=O)(=O)N2[C@@H](c3cccc(Cl)c3)C(C(=O)O)=CC[C@H]2c2ccc(Cl)cc2)cc1 | 26.7µM* | -10.8 | -18.9% | 13.4% | -0.1%
CCOc1ccc(S(=O)(=O)N(C)C2CCCCC2)cc1 | 2.9% | -8.9 | 2.3% | 2.7% | -0.6%
Cc1cc(C)n2nc(/C(C#N)=C/c3ccccn3)c(C#N)c2n1 | -26.9% | -7.2 | 20µM* | -14.4% | -9.6%
Nc1ncc(Br)cc1S(=O)(=O)NCCC(=O)NC1CCCCC1 | 26.7µM* | 14.6 | -24.8% | -2.1% | 0.6%
C=CCC(C(=O)NC(C)c1ccccc1)C(=O)NC(C)c1ccccc1 (stereo not drawn) | 26.7µM* | 13.1 | -1.0% | -1.9% | -2.8%
